GIRK2 act: opens human GIRK2 potassium channels; AID 1259325; P48051; hit rate 0.05% among 63,000; calls only for hits at 25 µM; HEK293-GIRK2 thallium flux, Thallos fluorescence, MPD; call rule not given here
Target sequence (P48051 whole entry, looked up): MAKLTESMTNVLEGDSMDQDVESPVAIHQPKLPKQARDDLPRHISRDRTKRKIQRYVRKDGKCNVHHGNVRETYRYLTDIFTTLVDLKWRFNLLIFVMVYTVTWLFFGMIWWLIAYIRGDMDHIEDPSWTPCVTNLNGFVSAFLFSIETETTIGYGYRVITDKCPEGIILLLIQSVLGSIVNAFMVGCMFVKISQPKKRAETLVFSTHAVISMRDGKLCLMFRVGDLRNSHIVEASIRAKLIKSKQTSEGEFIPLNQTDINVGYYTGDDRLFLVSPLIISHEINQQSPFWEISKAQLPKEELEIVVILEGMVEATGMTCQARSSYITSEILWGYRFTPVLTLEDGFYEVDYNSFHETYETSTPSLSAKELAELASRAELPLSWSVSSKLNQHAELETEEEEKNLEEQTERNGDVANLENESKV
Each line names hits and unclear results; the compound was inactive in the other large screens. Only a selection was taken, and hits are over-represented in it overall.

Cc1ccccc1NC(=O)N1CCCSCC1CN1CCCCC1 (stereo not drawn)	none
O=C(NCCC1CCCCN1S(=O)(=O)c1cccs1)C(=O)Nc1ccon1 (stereo not drawn)	none
O=C(Nc1cc(Cl)ccc1O)c1cnn2c1OCCC2	GIRK2 act active
COc1ccccc1-n1c(-c2ccccc2)cn2c3c(=O)n(CC(C)=O)c(=O)n(C)c3nc12	none
Cc1csc(NC(=O)c2ccc(Cn3ccnc3)cc2)n1	none
COc1ccc(-c2cc3c(=O)[nH]nc(SCC(=O)Nc4ccc(C)c(Cl)c4)n3n2)cc1	none
CCN(CC)c1ccc(-c2noc(CN3CCCCC3C)n2)cn1 (stereo not drawn)	GIRK2 act active
CC1C(=O)N2CCCc3cc(NC(=O)C(=O)NCC4(O)CCOc5ccccc54)cc1c32 (stereo not drawn)	none
O=C(CCc1csc2nc(C3CC3)cn12)Nc1nc2ccccc2s1	none
Fc1ccc(-c2n[nH]c(=S)s2)cc1	GIRK2 act active
O=S(=O)(Nc1ccc2c(c1)CCCN2S(=O)(=O)c1ccccc1)c1ccccc1	none
COc1coc(C(=O)Nc2ccc(Oc3ccccc3)cc2)cc1=O	GIRK2 act active
Cc1ccccc1-n1nnc(C(=O)NCc2ccc(Br)cc2)c1-c1ccncc1	none
COc1cccc(CNC(=O)c2nnn(-c3ccccc3Cl)c2-c2ccncc2)c1	none
COC(=O)c1ccccc1NC(=O)c1nnn(-c2ccccc2)c1-c1ccccn1	none
CCOc1ccccc1NC(=O)Cn1cccc(S(=O)(=O)N2CCCCC2)c1=O	none
CCOc1ccc(C(C)C)cc1S(=O)(=O)N1CCCCCC1	none
CSc1ccc(CNC(=O)c2nnn(-c3ccccc3C)c2-c2ccncc2)cc1	none
O=C(Cn1ccc2ccccc21)Nc1cc(N2CCN(Cc3ccccc3)CC2)ncn1	none
COC(=O)N1CCc2ccc(F)cc2C1C(=O)Nc1cccc(C)n1 (stereo not drawn)	none
COc1ccccc1-n1nnc(C(=O)NCC2COCCO2)c1-c1ccccn1 (stereo not drawn)	none
COC(=O)N1CCc2ccc(Br)cc2C1C(=O)Nc1ccc(SC)cc1 (stereo not drawn)	none
CN1CCC2(CC1)Oc1ccc(Cl)cc1C1CC(c3ccco3)=NN12 (stereo not drawn)	none
COc1ccccc1-c1coc2cc(OC(=O)c3ccc([N+](=O)[O-])cc3)ccc2c1=O	none
COc1ccc(-c2cc(N3CCC(C(=O)Nc4cc(Cl)ccc4C#N)CC3)ncn2)cc1	none
COc1ccc(CCC(=O)NCC(C)(O)Cc2ccc(OC)cc2)cc1 (stereo not drawn)	none
CC1C(=O)N2CCCc3cc(NC(=O)C(=O)NCC(O)(c4ccccc4)C4CC4)cc1c32 (stereo not drawn)	GIRK2 act active
CC(C)(C)OC(=O)COc1ccc2c(=O)c(-c3ccccc3)c(C(F)(F)F)oc2c1	none
O=C(Nc1cc2ccccc2oc1=O)c1cnn2c1OCCC2	none
CN(C)C(=O)c1nnn(-c2ccc(NC(=O)CCSc3ccccc3)cc2)n1	none
Cc1cc(F)ccc1S(=O)(=O)NCC(C)(O)c1ccco1 (stereo not drawn)	none
Cn1c(-c2ccccn2)nn(CCNC(=O)c2ccsc2)c1=O	none
Cc1cc(CNC(=O)C(=O)Nc2ccc(C)c(Cl)c2)c(C)o1	none
O=C(NC1CCCC1)C1CCN(c2ccc(-c3ccncc3)nn2)CC1	none
COc1ccccc1-c1coc2c3c(ccc2c1=O)OCN(c1ccc(F)c(Cl)c1)C3	none
Cc1nc(-c2ccc(F)cc2)sc1-c1cc(C(=O)N(C)Cc2ccccc2)n[nH]1	none
COc1ccc(NC(=O)c2nnn(-c3ccccc3C)c2-c2ccncc2)c(C)c1	GIRK2 act active
COc1ccc(C2CCN(C(=O)c3cc(OC)ccc3Br)C2)cc1 (stereo not drawn)	none
Cc1ccccc1-c1ccc(N2CCCC(C(=O)Nc3cc(-n4cccn4)ncn3)C2)nn1 (stereo not drawn)	none
Cc1ccccc1-n1nnc(C(=O)Nc2nccs2)c1-c1ccncc1	none
CS(=O)(=O)c1ccc2nc(N(Cc3ccco3)C(=O)C3CCCCC3)sc2c1	GIRK2 act active
N#Cc1ccc(NC(=O)Cn2cccc(-c3nc(-c4ccc(Cl)cc4)no3)c2=O)cc1	none
CCOc1ccc(-c2cc(C(=O)Nc3nc4ccc(C)cc4s3)no2)cc1	none
CS(=O)(=O)N1CCC(C(=O)NCC2CCN(C(=O)Oc3ccccc3)CC2)CC1	none
Cc1ccc(C)c(N2CCN(C(=O)Cn3cnc4c([nH]c5ccc(C)cc54)c3=O)CC2)c1	none
O=c1[nH]c2nnc(Nc3ccccc3)n2c2c1cnn2-c1ccccc1	none
COc1cccc(N2CC(C(=O)N3CCC(CSc4ccccn4)CC3)CC2=O)c1 (stereo not drawn)	none
Cn1c(=O)c2c(ncn2CC(=O)Nc2nnc(C3CC(=O)N(c4ccccc4)C3)o2)n(C)c1=O (stereo not drawn)	none
CC(C)NC(=O)CCCCn1c(=O)c2ccccc2n(CC(=O)NC2CCCCC2)c1=O	none
COc1cccc(COc2coc(C(=O)NC3CCCC3)cc2=O)c1	none
COc1ccccc1-n1nnc(C(=O)Nc2nc(C)cs2)c1-c1ccccn1	GIRK2 act active
CCCCOc1ccc(C(=O)N(Cc2ccco2)c2nc3ccc(S(C)(=O)=O)cc3s2)cc1	none
Nc1nc(-c2ccc(F)cc2)c(-c2ccc3ncccc3n2)s1	none
COCCNC(=O)N1CCCC(COC)C1 (stereo not drawn)	none

Screening results as filed in PubChem BioAssay.
